# Target: AgAbp1
# Experiment: SPOT peptide array binding signal intensity (averaged, normalized) (arbitrary units (background-subtracted, floor 0; scale differs between SH3 domains)); higher = stronger binding of the SH3 domain to the peptide
# Summary of the method: (§1)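 Spot intensities were captured after detection with anti-GST antibody, an HRP-linked anti-mouse secondary and luminol, and quantified with Genespotter. The probes were GST-fused SH3 domains from four yeast species, produced in E. coli BL21(DE3), purified on glutathione Sepharose and incubated at 10 μg/ml overnight at 4°C on cellulose-bound synthetic 15-mer peptides with cysteines replaced by serines. Binding signal is the normalized, background-subtracted spot intensity averaged over replicates, and its arbitrary units differ between domains.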
row,Binder,SPOT peptide array binding signal intensity
1,TTNRGPPPLPPRANV,2

# Target: AgBbc1
# Experiment: as above
# Summary of the method: as §1
row,Binder,SPOT peptide array binding signal intensity
1,TTNRGPPPLPPRANV,301

# Target: AgBem1-D1
# Experiment: as above
# Summary of the method: as §1
row,Binder,SPOT peptide array binding signal intensity
1,TTNRGPPPLPPRANV,53.5

# Target: AgBzz1-D1
# Experiment: as above
# Summary of the method: as §1
row,Binder,SPOT peptide array binding signal intensity
1,TTNRGPPPLPPRANV,385

# Target: AgBzz1-D2
# Experiment: as above
# Summary of the method: as §1
row,Binder,SPOT peptide array binding signal intensity
1,TTNRGPPPLPPRANV,144

# Target: AgCyk3
# Experiment: as above
# Summary of the method: as §1
row,Binder,SPOT peptide array binding signal intensity
1,TTNRGPPPLPPRANV,6

# Target: AgFus1
# Experiment: as above
# Summary of the method: as §1
row,Binder,SPOT peptide array binding signal intensity
1,TTNRGPPPLPPRANV,≤ 0

# Target: AgHof1
# Experiment: as above
# Summary of the method: as §1
row,Binder,SPOT peptide array binding signal intensity
1,TTNRGPPPLPPRANV,398

# Target: AgHse1
# Experiment: as above
# Summary of the method: as §1
row,Binder,SPOT peptide array binding signal intensity
1,TTNRGPPPLPPRANV,35.5

# Target: AgLsb1
# Experiment: as above
# Summary of the method: as §1
row,Binder,SPOT peptide array binding signal intensity
1,TTNRGPPPLPPRANV,513

# Target: AgLsb4
# Experiment: as above
# Summary of the method: as §1
row,Binder,SPOT peptide array binding signal intensity
1,TTNRGPPPLPPRANV,4310

# Target: AgMyo5
# Experiment: as above
# Summary of the method: as §1
row,Binder,SPOT peptide array binding signal intensity
1,TTNRGPPPLPPRANV,394

# Target: AgNbp2
# Experiment: as above
# Summary of the method: as §1
row,Binder,SPOT peptide array binding signal intensity
1,TTNRGPPPLPPRANV,4.5

# Target: AgRvs167
# Experiment: as above
# Summary of the method: as §1
row,Binder,SPOT peptide array binding signal intensity
1,TTNRGPPPLPPRANV,1710

# Target: AgSho1
# Experiment: as above
# Summary of the method: as §1
row,Binder,SPOT peptide array binding signal intensity
1,TTNRGPPPLPPRANV,≤ 0

# Target: AgSla1-D1-D2
# Experiment: as above
# Summary of the method: as §1
row,Binder,SPOT peptide array binding signal intensity
1,TTNRGPPPLPPRANV,≤ 0

# Target: AgSla1-D3
# Experiment: as above
# Summary of the method: as §1
row,Binder,SPOT peptide array binding signal intensity
1,TTNRGPPPLPPRANV,4

# Target: CaAbp1-D1
# Experiment: as above
# Summary of the method: as §1
row,Binder,SPOT peptide array binding signal intensity
1,TTNRGPPPLPPRANV,19

# Target: CaAbp1-D2
# Experiment: as above
# Summary of the method: as §1
row,Binder,SPOT peptide array binding signal intensity
1,TTNRGPPPLPPRANV,≤ 0

# Target: CaBbc1
# Experiment: as above
# Summary of the method: as §1
row,Binder,SPOT peptide array binding signal intensity
1,TTNRGPPPLPPRANV,590

# Target: CaBem1-D1
# Experiment: as above
# Summary of the method: as §1
row,Binder,SPOT peptide array binding signal intensity
1,TTNRGPPPLPPRANV,28

# Target: CaBzz1-D1
# Experiment: as above
# Summary of the method: as §1
row,Binder,SPOT peptide array binding signal intensity
1,TTNRGPPPLPPRANV,6090

# Target: CaBzz1-D2
# Experiment: as above
# Summary of the method: as §1
row,Binder,SPOT peptide array binding signal intensity
1,TTNRGPPPLPPRANV,2120

# Target: CaCyk3
# Experiment: as above
# Summary of the method: as §1
row,Binder,SPOT peptide array binding signal intensity
1,TTNRGPPPLPPRANV,10.5

# Target: CaFus1
# Experiment: as above
# Summary of the method: as §1
row,Binder,SPOT peptide array binding signal intensity
1,TTNRGPPPLPPRANV,22.5

# Target: CaHof1
# Experiment: as above
# Summary of the method: as §1
row,Binder,SPOT peptide array binding signal intensity
1,TTNRGPPPLPPRANV,101

# Target: CaHse1
# Experiment: as above
# Summary of the method: as §1
row,Binder,SPOT peptide array binding signal intensity
1,TTNRGPPPLPPRANV,73

# Target: CaLsb1
# Experiment: as above
# Summary of the method: as §1
row,Binder,SPOT peptide array binding signal intensity
1,TTNRGPPPLPPRANV,9

# Target: CaLsb4
# Experiment: as above
# Summary of the method: as §1
row,Binder,SPOT peptide array binding signal intensity
1,TTNRGPPPLPPRANV,4530

# Target: CaMyo5
# Experiment: as above
# Summary of the method: as §1
row,Binder,SPOT peptide array binding signal intensity
1,TTNRGPPPLPPRANV,6.25

# Target: CaNbp2
# Experiment: as above
# Summary of the method: as §1
row,Binder,SPOT peptide array binding signal intensity
1,TTNRGPPPLPPRANV,35

# Target: CaRvs167
# Experiment: as above
# Summary of the method: as §1
row,Binder,SPOT peptide array binding signal intensity
1,TTNRGPPPLPPRANV,1980

# Target: CaRvs167-3
# Experiment: as above
# Summary of the method: as §1
row,Binder,SPOT peptide array binding signal intensity
1,TTNRGPPPLPPRANV,≤ 0

# Target: CaSho1
# Experiment: as above
# Summary of the method: as §1
row,Binder,SPOT peptide array binding signal intensity
1,TTNRGPPPLPPRANV,0.5

# Target: CaSla1-D1-D2
# Experiment: as above
# Summary of the method: as §1
row,Binder,SPOT peptide array binding signal intensity
1,TTNRGPPPLPPRANV,436

# Target: CaSla1-D3
# Experiment: as above
# Summary of the method: as §1
row,Binder,SPOT peptide array binding signal intensity
1,TTNRGPPPLPPRANV,1.5

# Target: ScAbp1
# Experiment: as above
# Summary of the method: as §1
row,Binder,SPOT peptide array binding signal intensity
1,TTNRGPPPLPPRANV,12

# — the supplement of paper PMC4466140
